# Laboratory results taken from PubChem BioAssay (NCI).
# This is part of a sample that, as a whole, favours compounds with a hit. Of some 83,000 tested, about 20% had one in any assay.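 Percent growth is the endpoint: 0 to 100 indicates growth inhibition (40 means 60% inhibition), 0 means no net growth, and negative values indicate cell death.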 The source made the active and inactive calls.
# Test system: HS 578T breast
# Assay: NCI-60 one-dose screen, 48 h (100 = growth as untreated, 0 = no growth, -100 = all killed)
# Settings: 10 µM
# Description: Growth inhibition of the HS 578T human tumor cell line is measured as a screen for anti-cancer activity. Cells are grown in 96 well plates and exposed to the test compound for 48 hours. Compounds are tested at a single concentration, which is 10^-5 M for most compounds. The reported endpoint is percent growth (GI% or GIPRCNT), where numbers from 0 - 100% represent growth inhibition, and numbers from -100% - 0 represent cell death. For example, a value of 40 represents 60% growth inhibition. A value of 0 means no net growth occurred over the course of the experiment. A value of -40 indicates 40% of cells at the beginning of the experiment died by the end of the experiment. A value of -100 means all cells are dead at the end of the experiment.
# NCI-60 Human Tumor Cell Lines Screen was performed using the standard one-dose NCI protocol, which is described in more detail at https://dtp.cancer.gov/discovery_development/nci-60/default.htm.
# Compounds with GIPRCNT values below 10 were considered active. Activity score was based on GIPRCNT using the following formula: […]
# Score is 0 for GIPRCNT values of 100 or above, 50 for GIPRCNT values of 0, and 100 for GIPRCNT values of -100.
row,Compound,growth
1,CNC(=O)c1cc(Oc2ccc(NC(=O)Nc3ccc(Cl)c(OC4CCCCC4)c3)c(F)c2)ccn1,66% (inactive)
2,O=S(=O)(NC1c2ccccc2Oc2ccccc21)c1cc(Cl)ccc1Cl,102% (inactive)
3,Nc1ccc2c(c1)Cc1cc(N)c(Cl)cc1-2,89.8% (inactive)
4,O=C1/C(=C/c2ccc(O)cc2)Oc2ccc(Cl)cc21,87.1% (inactive)
5,CCOC(=O)c1cc2c(n1Cc1cc(OC)cc(OC)c1)-c1oncc1CC2,-1.17% (active)
6,COc1ccc(-c2n/c(=C\c3c(O)[nH]c4ccccc34)cc3c2=Nc2ccccc2-3)cc1,80.7% (inactive)
7,O=C1/C(=C/c2cccs2)CCC/C1=C\c1cccs1,95.7% (inactive)
8,COc1ccc(/C=C(\c2cc(OC)c(OC)c(OC)c2)c2nnc(-c3cccs3)o2)cc1,43.6% (inactive)
9,Cc1ccccc1[P+](Cc1ccccc1)(c1ccccc1)c1ccccc1,54.4% (inactive)
10,Fc1ccc2[nH]c3c(NCCCN4CCOCC4)ncnc3c2c1,34.5% (inactive)
11,CCCCCCCCCCCC(=O)NCCCN(C)C,106% (inactive)
12,COc1cc(OC)cc(N2CCN(C(=O)Nc3nc4cc(F)ccc4nc3OC)CC2)c1,37.6% (inactive)
13,COc1ccc(-c2oncc2-c2cc(OC)c3c(c2)OCO3)cc1,4.09% (active)
14,COc1c(C)c(C)c(OC)c2c1[nH]c(=O)c1c3cccnc3cn21,99.5% (inactive)
15,O=C(NNC(=O)c1ccncc1)Nc1ccc([N+](=O)[O-])cc1,107% (inactive)
16,COc1ccc(-c2nnc(COc3ccc(NC(=O)Nc4cccc(C(F)(F)F)c4)cc3F)o2)cc1,67.3% (inactive)
17,CC(C)(C)CC(C)(C)c1ccc(O)c(Cc2ccc(Cl)cc2Cl)c1,-23% (active)
18,O=C(O)c1cc(C(F)(F)F)cc(C(F)(F)F)c1,109% (inactive)
19,COc1ccc(Cn2cc3c(c2-c2cc(OC)c(OC)c(OC)c2)CCc2cnoc2-3)cc1N,10.4% (inactive)
20,C/C(=N\NC(=O)c1sc(=S)n(C)c1N)c1cc2ccccc2o1,61.6% (inactive)

row,Compound,growth
1,COc1cc(-c2nc3ccccc3[nH]2)ccc1OCc1nnc(-c2ccc(Br)cc2)o1,78.4% (inactive)
2,O=C(NCCc1nccs1)c1cnc2c(S)cccc2c1,21.5% (inactive)
3,O=C(c1ccccc1)C(Sc1ccccc1)c1ccccc1 (stereo not given),100% (inactive)
4,NC(=O)C12C(=O)NC(=O)C1(C(=O)O)C21CCCC1 (stereo not given),107% (inactive)
5,COc1cc(-c2nc3ccc(C)cc3[nH]2)ccc1OCC(=O)N=Nc1c(O)[nH]c2ccccc12,-46.8% (active)
6,O=C(O)CCCCSCCCCC(=O)O,104% (inactive)
7,CCCCCCCCCCCCCC[n+]1ccccc1,-12.6% (active)
8,NCCNc1ccc2cc(-c3nc4ccccc4[nH]3)c(=O)oc2c1,91.6% (inactive)
9,COc1cc(C)c2sc3ccccc3c(=O)c2c1NCCN(C)C,58.6% (inactive)
10,COc1ccc(-c2ccc(-c3ccc(C(=N)N)c(F)c3)s2)cc1,-54.3% (active)
11,CCOC(=O)C(CCC1=NC(C)(C)CC(C)O1)C(=O)OCC (stereo not given),95.3% (inactive)
12,CCN(CC)CC(O)Cc1ccc(OC)cc1 (stereo not given),107% (inactive)
13,COc1cc(Nc2ccnc(N3CCN(c4ccnc5cc(Cl)ccc45)CC3)n2)cc(OC)c1,24.6% (inactive)
14,CCCCNC(=O)Oc1ccc(/C(=C(\C)c2ccc(OC)cc2)c2ccc(OCCN3CCCCC3)cc2)cc1,48.5% (inactive)
15,COc1ccc(-c2ccccc2)cc1C(=O)c1ccc(-c2ccccc2)cc1,81.5% (inactive)
16,O=C(O)CCCN1C(=O)NC2(C1=O)c1ccccc1-c1ccccc12,93.9% (inactive)
17,Cc1nc(N)sc1Sc1nc2ccc(Cl)cc2c(=O)n1-c1ccc(Oc2ccccc2)cc1,81.9% (inactive)
18,N#C/C(=C\N1C(=O)/C(=C/c2cccc([N+](=O)[O-])c2)SC1=S)c1nc2ccccc2s1,95.9% (inactive)
19,Cn1c(=O)c2[nH]c(C(O)c3ccc(Cl)cc3)nc2n(C)c1=O (stereo not given),87.9% (inactive)
20,S=c1c2ncccc2c(-c2ccccn2)nn1Cc1ccccn1,111% (inactive)
